Parameters in all cases: scale not given: direction of the effect not stated beside the values
The target in experiment [1] is Protein translocase subunit SecA (Escherichia coli (strain K12)) (UniProt P10408). The experiment is described as follows: Assay to Identify E. coli SecA ATPase Inhibitors. It counts as functional. The conditions noted are these: 30 µM.
The target of experiment [2] is T1, Ubiquitin-activating enzyme e1, putative (Leishmania donovani (strain BPK282A1)) (UniProt E9BSI1).
T1 sequence (whole entry): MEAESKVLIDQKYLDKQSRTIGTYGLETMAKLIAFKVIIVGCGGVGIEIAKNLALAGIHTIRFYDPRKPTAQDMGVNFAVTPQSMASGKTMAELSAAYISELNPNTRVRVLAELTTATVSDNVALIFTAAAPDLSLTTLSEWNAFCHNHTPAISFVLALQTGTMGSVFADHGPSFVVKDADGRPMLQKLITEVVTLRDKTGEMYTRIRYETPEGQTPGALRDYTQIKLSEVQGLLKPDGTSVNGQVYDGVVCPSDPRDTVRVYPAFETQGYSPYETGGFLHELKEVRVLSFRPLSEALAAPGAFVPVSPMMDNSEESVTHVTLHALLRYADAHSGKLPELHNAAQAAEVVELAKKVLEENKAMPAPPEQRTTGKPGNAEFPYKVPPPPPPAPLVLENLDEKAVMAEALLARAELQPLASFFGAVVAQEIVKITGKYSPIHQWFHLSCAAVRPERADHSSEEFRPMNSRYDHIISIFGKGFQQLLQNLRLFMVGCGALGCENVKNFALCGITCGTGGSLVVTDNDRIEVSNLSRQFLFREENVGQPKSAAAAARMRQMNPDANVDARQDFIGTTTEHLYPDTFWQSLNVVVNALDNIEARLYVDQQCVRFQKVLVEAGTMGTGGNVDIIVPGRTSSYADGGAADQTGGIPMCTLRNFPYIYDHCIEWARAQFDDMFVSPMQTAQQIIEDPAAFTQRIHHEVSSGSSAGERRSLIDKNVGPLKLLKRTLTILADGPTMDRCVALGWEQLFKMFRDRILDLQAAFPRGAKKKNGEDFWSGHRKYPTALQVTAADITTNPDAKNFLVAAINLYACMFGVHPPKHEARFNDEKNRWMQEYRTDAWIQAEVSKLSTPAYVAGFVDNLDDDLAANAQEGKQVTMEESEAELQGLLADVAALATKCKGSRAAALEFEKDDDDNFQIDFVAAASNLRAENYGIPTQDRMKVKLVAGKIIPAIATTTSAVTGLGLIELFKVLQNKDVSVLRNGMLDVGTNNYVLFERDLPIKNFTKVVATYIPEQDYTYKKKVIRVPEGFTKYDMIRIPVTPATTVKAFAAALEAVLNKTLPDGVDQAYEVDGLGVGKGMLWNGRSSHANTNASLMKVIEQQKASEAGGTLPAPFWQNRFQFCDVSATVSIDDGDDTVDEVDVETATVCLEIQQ
The experiment is described as follows: Leishmania donovani Ubiquitin Activating Enzyme (LdE1). Format: functional. The conditions noted are these: 30 µM.

In experiment [3] the target is AMP-activated protein kinase, AMPK (Homo sapiens) (UniProt P54646+O43741+P54619+Q9UGJ0+Q9Y478+Q13131+Q9UGI9). The experiment is described as follows: AMP-dependent Kinase enzyme assay. An in vitro enzyme assay that detects ADP turnover that is directly proportional to AMPK activity. This uses naive AMPK that is activated during the assay with MK-8722. Format: functional. The conditions noted are these: 30 µM.

In experiment [4] the target is Sialic acid-binding Ig-like lectin 9 (Homo sapiens) (UniProt Q9Y336). The experiment is described as follows: Hs-Siglec9 ALPHAscreen SOP 20170721. As to conditions: 10 µM.
A further experiment deals with Trypanosoma cruzi. The experiment is described as follows: Trypanosoma cruzi phosphomannomutase and mannose-1-phosphate guanylyltransferase assay. As to conditions: 10 µM. It counts as functional.
Experiment [5] concerns the target T2, Arginase-2, mitochondrial (Homo sapiens) (UniProt P78540).
T2 sequence (whole entry): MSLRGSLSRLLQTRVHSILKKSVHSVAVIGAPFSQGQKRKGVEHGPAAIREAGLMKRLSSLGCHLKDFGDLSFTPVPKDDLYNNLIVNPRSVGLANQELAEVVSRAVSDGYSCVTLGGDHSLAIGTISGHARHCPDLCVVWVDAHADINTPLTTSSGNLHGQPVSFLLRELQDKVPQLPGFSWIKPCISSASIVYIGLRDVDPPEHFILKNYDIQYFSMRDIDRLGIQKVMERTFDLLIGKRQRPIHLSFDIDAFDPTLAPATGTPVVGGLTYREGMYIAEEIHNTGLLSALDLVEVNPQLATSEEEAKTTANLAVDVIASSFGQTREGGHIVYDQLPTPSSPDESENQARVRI
The experiment is described as follows: in vitro enzyme assay to detect the production of urea directly proportional to the activity of Arginase II. Further: in the data most compounds retested in dose-response had high values. Format: functional. As to conditions: 33.3 µM.

In experiment [6] the target is T3, Proteasome subunit beta (Trypanosoma cruzi) (UniProt O96673).
T3 sequence (whole entry): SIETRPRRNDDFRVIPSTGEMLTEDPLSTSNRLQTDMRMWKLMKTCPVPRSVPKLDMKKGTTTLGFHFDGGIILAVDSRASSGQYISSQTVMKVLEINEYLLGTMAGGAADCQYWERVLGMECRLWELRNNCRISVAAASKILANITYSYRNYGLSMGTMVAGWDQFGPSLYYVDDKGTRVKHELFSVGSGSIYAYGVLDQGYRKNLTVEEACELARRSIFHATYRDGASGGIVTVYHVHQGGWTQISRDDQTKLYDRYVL
The experiment is described as follows: Trypanosoma cruzi proteasome chymotrypsin-like activity (TcProtChymo) assay. Further: in the data most compounds retested in dose-response had high values. It counts as functional. As to conditions: 9.37 µM.

For another experiment, the species on record is Homo sapiens. The experiment is described as follows: To identify inhibition of the IFN signalling (Jak-Stat) pathway via expression of an eGFP reporter gene under the control of an IFN-stimulated response element (ISRE) containing MxA promoter. Format: functional. The conditions noted are these: 30 µM.
Experiment [7] deals with T4, Tyrosyl-tRNA synthetase, putative (Trypanosoma cruzi (strain CL Brener)) (UniProt Q4DSP6).
T4 sequence (whole entry): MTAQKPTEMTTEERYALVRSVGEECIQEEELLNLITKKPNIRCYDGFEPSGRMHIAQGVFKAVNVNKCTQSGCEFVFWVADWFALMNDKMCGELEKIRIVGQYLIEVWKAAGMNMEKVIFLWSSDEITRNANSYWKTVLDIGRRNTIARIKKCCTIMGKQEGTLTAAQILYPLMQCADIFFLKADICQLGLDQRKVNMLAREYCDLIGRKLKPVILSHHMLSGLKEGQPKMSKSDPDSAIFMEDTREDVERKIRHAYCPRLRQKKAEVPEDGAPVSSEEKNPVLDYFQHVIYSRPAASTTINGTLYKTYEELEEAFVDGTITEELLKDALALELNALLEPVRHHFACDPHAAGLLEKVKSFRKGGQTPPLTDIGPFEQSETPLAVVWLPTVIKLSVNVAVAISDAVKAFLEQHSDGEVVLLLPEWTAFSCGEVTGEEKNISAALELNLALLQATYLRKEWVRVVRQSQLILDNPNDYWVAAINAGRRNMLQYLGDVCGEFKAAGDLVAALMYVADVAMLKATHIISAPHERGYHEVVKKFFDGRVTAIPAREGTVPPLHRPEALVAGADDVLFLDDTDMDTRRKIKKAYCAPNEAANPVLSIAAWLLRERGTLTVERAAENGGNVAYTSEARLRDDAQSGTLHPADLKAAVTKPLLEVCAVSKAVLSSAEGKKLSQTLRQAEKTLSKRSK
The experiment is described as follows: Trypanosoma cruzi tyrosyl tRNA synthetase (TcYRS) _High Tyrosine SOP. Further: in the data most compounds retested in dose-response had high values. It counts as functional. As to conditions: 30 µM.

Experiment [8] deals with T4, Tyrosyl-tRNA synthetase, putative (Trypanosoma cruzi (strain CL Brener)). The experiment is described as follows: Trypanosoma cruzi tyrosyl tRNA synthetase (TcYRS) SOP. It counts as functional. The conditions noted are these: 30 µM.
The target of experiment [9] is Chromo domain-containing protein 1 (Saccharomyces cerevisiae (strain ATCC 204508 / S288c) (Baker's yeast)) (UniProt P32657). The experiment is described as follows: ScCHD-1 Enzyme Inhibition Assay. Further: in the data most compounds retested in dose-response had high values. Format: functional. The conditions noted are these: 30 µM.

We go through eleven compounds from ChEMBL document CHEMBL3988442, “University of Dundee, Small-Polar-MMV Screening Library” (2021).

Molecules are shown by their SMILES. For some of these results: Results with a measured potency or affinity are listed apart.

Chain of Sialic acid-binding Ig-like lectin 9 (Homo sapiens) (Q9Y336 whole entry): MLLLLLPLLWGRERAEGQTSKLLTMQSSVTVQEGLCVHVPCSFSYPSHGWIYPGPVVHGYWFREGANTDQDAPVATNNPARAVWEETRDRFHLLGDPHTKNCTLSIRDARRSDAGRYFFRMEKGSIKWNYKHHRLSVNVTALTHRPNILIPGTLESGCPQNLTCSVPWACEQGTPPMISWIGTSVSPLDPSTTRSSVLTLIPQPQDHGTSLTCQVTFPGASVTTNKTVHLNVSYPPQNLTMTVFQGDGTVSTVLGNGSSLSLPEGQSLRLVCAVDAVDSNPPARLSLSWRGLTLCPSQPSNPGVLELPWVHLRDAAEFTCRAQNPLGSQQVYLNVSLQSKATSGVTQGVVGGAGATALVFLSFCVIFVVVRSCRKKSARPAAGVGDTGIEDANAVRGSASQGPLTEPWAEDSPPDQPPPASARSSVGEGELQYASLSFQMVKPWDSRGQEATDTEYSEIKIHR
Chain of Chromo domain-containing protein 1 (Saccharomyces cerevisiae (strain ATCC 204508 / S288c) (Baker's yeast)) (P32657 whole entry, the tested form may be a part): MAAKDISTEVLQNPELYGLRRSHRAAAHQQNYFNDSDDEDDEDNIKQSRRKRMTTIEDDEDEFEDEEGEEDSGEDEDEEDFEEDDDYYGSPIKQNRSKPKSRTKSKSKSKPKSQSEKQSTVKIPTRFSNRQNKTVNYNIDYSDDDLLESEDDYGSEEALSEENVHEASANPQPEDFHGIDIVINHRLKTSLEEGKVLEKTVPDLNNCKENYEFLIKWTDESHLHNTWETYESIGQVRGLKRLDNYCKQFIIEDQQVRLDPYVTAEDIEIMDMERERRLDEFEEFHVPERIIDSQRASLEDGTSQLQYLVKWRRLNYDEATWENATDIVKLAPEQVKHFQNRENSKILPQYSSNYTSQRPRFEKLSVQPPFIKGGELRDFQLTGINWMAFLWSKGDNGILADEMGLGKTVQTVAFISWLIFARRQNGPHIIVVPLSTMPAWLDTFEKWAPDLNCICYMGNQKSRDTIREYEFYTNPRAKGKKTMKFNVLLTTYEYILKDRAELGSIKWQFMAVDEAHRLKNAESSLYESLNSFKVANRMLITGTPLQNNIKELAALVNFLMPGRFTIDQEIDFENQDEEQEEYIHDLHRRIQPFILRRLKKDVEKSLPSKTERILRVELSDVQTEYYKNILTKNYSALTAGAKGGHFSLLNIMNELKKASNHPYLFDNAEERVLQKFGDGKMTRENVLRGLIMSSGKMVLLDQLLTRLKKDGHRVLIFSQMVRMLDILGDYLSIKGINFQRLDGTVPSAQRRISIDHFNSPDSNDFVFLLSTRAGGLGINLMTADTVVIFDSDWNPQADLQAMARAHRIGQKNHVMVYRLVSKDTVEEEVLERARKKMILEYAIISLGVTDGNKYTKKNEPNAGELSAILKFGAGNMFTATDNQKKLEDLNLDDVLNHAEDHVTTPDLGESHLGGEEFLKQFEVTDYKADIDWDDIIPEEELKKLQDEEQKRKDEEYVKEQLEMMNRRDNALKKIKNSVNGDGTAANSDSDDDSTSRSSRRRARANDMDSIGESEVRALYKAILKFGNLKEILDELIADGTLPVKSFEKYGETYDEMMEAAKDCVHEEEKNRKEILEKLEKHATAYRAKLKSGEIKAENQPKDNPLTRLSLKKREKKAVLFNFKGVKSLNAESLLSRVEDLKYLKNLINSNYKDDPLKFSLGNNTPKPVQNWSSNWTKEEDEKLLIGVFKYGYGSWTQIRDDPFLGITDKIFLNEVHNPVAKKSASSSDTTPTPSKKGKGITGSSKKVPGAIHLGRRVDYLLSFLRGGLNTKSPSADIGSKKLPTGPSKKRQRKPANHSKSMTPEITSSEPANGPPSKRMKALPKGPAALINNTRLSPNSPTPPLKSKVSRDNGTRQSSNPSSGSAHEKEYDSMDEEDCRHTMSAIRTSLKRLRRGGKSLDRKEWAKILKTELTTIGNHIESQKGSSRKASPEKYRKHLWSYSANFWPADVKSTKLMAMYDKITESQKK
Chain of Protein translocase subunit SecA (Escherichia coli (strain K12)) (P10408 whole entry): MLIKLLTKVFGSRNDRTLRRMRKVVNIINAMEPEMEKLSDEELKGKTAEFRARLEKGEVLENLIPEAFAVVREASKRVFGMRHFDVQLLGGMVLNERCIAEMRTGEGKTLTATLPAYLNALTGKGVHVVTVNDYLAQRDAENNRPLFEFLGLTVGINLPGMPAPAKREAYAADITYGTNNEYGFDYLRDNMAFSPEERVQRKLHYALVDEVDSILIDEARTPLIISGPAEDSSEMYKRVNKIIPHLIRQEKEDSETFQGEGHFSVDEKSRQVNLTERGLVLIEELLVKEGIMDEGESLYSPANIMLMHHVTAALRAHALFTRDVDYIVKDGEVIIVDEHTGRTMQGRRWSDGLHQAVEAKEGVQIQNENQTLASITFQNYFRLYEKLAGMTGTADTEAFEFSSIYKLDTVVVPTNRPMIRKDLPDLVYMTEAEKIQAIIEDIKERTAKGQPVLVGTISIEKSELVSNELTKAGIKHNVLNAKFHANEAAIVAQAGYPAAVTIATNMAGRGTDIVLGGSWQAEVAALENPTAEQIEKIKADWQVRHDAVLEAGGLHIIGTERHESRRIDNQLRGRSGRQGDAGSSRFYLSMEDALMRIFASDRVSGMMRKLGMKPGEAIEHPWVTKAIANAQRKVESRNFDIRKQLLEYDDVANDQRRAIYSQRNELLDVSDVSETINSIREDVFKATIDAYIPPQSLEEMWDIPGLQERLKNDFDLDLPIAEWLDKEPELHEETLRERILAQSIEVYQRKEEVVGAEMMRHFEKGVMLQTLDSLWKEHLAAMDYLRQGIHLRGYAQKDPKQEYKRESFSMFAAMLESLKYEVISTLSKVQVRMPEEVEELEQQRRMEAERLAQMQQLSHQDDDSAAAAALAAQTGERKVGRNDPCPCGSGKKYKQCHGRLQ

With `O=C(C1=CCCC1)N1CCC[C@]2(C[C@@H](OCc3ccncc3)CO2)C1`, the Percent Effect in [1] was 1.57%; in experiment [2] it was 10.7%; in [3] it was 4.23%; in [4], 8.61%; in the experiment on Trypanosoma cruzi, -1.93%; in experiment [5], -19.2%. Moreover, the Percent Effect was 7.69% in experiment [6]; -6.85% in the experiment listed under Homo sapiens; 5.21% in experiment [7]; 22.5% in [8]; -9.61% in experiment [9].
For `COC(=O)c1cc(OCC2CCC2)cc(C(=O)N[C@H]2CC[C@H](O)CC2)c1`, the Percent Effect in experiment [1] is -8.61%; in experiment [2] it was 0%; in experiment [3], -13.1%; in experiment [4], 12.3%; in the experiment with Trypanosoma cruzi, -5.09%; in experiment [5], -0.455%. Also, the Percent Effect was 2.66% in experiment [6]; 32.3% in the experiment listed under Homo sapiens; 0% in experiment [7]; 0% in [8]; 0.449% in experiment [9].
In the case of `CCN1CC2(CCN(CCOCCO)CC2)CC(c2ccccc2)C1=O` (stereo unspecified), the Percent Effect was -1.44% in experiment [1]; 8% in experiment [2]; -14.6% in experiment [3]; 3.65% in [4]; 0.292% in the experiment with Trypanosoma cruzi; -3.12% in experiment [5]. For the same compound, the Percent Effect was 15.2% in [6]; 14.3% in the experiment listed under Homo sapiens; 2.73% in experiment [7]; 8.64% in [8]; -6.05% in experiment [9].
On to `Cc1ccc(N(CC(=O)c2ccc(Br)cc2)C2=NCCCCC2)cc1`, for which the Percent Effect in experiment [1] was -1.45%; in [2], -55.3%; in experiment [3], 5.34%; in experiment [4], 3.76%; in the experiment with Trypanosoma cruzi it was 5.55%; in experiment [5], -11.8%. Further, the Percent Effect in experiment [6] was 11%; in the experiment listed under Homo sapiens, 17.9%; in experiment [7], 4.25%; in experiment [8], -2.6%; in [9] it was -1.8%.
Consider `CC(C)c1cc(NCC(C)N2CCCC2)n2nccc2n1` (stereo unspecified), for which the Percent Effect in experiment [1] is 1.2%; in experiment [2] it was 8.11%; in [3], 1.17%; in [4] it was 6.08%; in the experiment on Trypanosoma cruzi, -2.51%; in experiment [5], -1.43%. The Percent Effect in experiment [6] was 20.5%; in the experiment listed under Homo sapiens it was 6.7%; in experiment [7] it was 12.2%; in [8], 17.1%; in [9] it was -5.28%.
On to `Cc1ccc(CN2CCC3(CC2)OC(C(=O)N(C)C)c2ccccc23)o1` (stereo unspecified), for which the Percent Effect in experiment [1] is -0.000759%; in [2], 4%; in experiment [3], -1.87%; in [4], -0.475%; with Trypanosoma cruzi, -10.2%; in [5], -8.63%. The Percent Effect was 14.6% in [6]; 2.54% in the experiment filed under Homo sapiens; 4.23% in experiment [7]; 0% in experiment [8]; -8.66% in experiment [9].
Regarding `COCC1c2c(cnn2CC2CC2)CCN1Cc1ccc(OC)cc1` (stereo unspecified), the Percent Effect in experiment [1] is 0.566%; in experiment [2] it was -5.33%; in experiment [3] it was -0.782%; in experiment [4], 3.28%; in the experiment with Trypanosoma cruzi it was -0.772%; in [5], -53.2%. Further, the Percent Effect in [6] was 9.23%; in the experiment filed under Homo sapiens, 91.4%; in experiment [7], -4.17%; in experiment [8], 2.5%; in [9], -3.58%.
`CC(=O)c1cccc(OCCCC(=O)NCC2CCCN2C)c1` (stereo unspecified): the Percent Effect in experiment [1] is -3.97%; in [2] it was 13.2%; in experiment [3], -2.69%; in experiment [4], 14.8%; in the experiment on Trypanosoma cruzi it was 3.57%; in experiment [5] it was 0%. Besides, the Percent Effect in experiment [6] was 11.7%; in the experiment filed under Homo sapiens it was 6.04%; in experiment [7], 10.3%; in [8], 21.9%; in experiment [9], -9.7%.
For the compound `CC(=O)N1CCCN(C(=O)NCc2ccccn2)CC1`, the Percent Effect is -4.25% in experiment [1]; 0% in experiment [2]; 2.97% in experiment [3]; 0.332% in experiment [4]; -5.88% with Trypanosoma cruzi; 3.6% in experiment [5]. For the same compound, the Percent Effect in experiment [6] was 3.81%; in the experiment filed under Homo sapiens, 2.28%; in experiment [7], 1.48%; in experiment [8] it was -6.17%; in experiment [9] it was 9.43%.
Regarding `Cc1[nH]c(=O)[nH]c(=O)c1CN1CCCC(CCc2ccccc2)C1` (stereo unspecified), the Percent Effect in [1] is -1.15%; in experiment [2], 2.7%; in experiment [3], -3.11%; in experiment [4], 8.59%; in the experiment on Trypanosoma cruzi, -5.02%; in [5], 0.952%. Besides, the Percent Effect in [6] is 18.1%; in the experiment listed under Homo sapiens, -0.602%; in [7], 4.76%; in [8] it was 17.1%; in experiment [9] it was -3.68%.
With `CN(C)CC1CN(c2ccc(C#N)cn2)CCO1` (stereo unspecified), the Percent Effect is -4.87% in experiment [1]; -5.26% in experiment [2]; -3.08% in experiment [3]; 5.48% in experiment [4]; 3.27% in the experiment on Trypanosoma cruzi; -4.32% in [5]. Further, the Percent Effect was -5.16% in [6]; -1.95% in the experiment filed under Homo sapiens; 2.46% in experiment [7]; 3.7% in [8]; -8.21% in experiment [9].
